Composite z-score and composite Z-score data for 16 molecules are collected here from PubChem BioAssay.

Calls of active or inactive are those of the source.

One assay concerns the target Albumin (Bos taurus) (UniProt P02769). The experiment in a line: compounds binding labelled BSA control protein – biochemical, small-molecule microarray, Alexa647 label, 635/667 nm fluorescence, artefact control for SMM control protein annotation, profiling panel (AID 1118).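 Also: score merges 667 nm emission intensity and signal-to-noise per printed compound spot.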 To be noted: BSA-A647 binding, fluorescence 635 nm, higher = more signal.
Assay [1] can be described thus: probe aXIP binding to arrayed compounds – biochemical, NeuroSMM set, 635/667 nm fluorescence, primary screen (AID 1119).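 Also: probe is the protein aXip251-270 applied at 1 µg/mL to compound-printed slides; binding of probe to printed compounds measured as 667 nm fluorescence plus signal to noise.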 Conditions: small-molecule microarray, higher = more signal, called active from +8 up or from −8 down.
A short description of assay [2]: probe aNOTCH3 binding on compound microarray – biochemical, small-molecule microarray, 635/667 nm fluorescence, primary screen (AID 1120).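 Also: probe is a biotin-tagged antibody raised against NOTCH3 rather than NOTCH3 protein; score merges spot fluorescence near 667 nm with spot signal to noise.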 Conditions: higher = more signal.
Assay [3] can be described thus: probe aNOTCH2 binding on compound microarray – biochemical, small-molecule microarray, 635/667 nm fluorescence, primary screen (AID 1121).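 Also: score merges feature fluorescence read at 667 nm with its signal to noise.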 To be noted: higher = more signal.
For assay [4], the target named is Carbonic anhydrase 2 (Homo sapiens) (UniProt P00918). The experiment in a line: compounds binding carbonic anhydrase 2 – biochemical, small-molecule microarray, Alexa647-labelled CAII, profiling panel (AID 1122). Conditions: CAII-A647 binding fluorescence, higher = more signal.
The nature of assay [5]: COS7 lysate on small-molecule microarray, probe aHis, 635 nm (AID 1123).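 Also: z-score combines 667nm fluorescence intensity with signal-to-noise per printed compound spot.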 Conditions: COS7 cell lysate, fluorescence, higher = more signal.
The nature of assay [6]: probe aLAP1 signal on lysate-treated microarray – cell lysate, small-molecule microarray, COS7 lysate, primary screen (AID 1124).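 Also: lysate comes from COS7 cells expressing LAP1 and is applied at 0.3 µg/mL; score merges spot fluorescence near 667 nm with signal-to-noise over triplicate slides.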 To be noted: probe aLAP1, fluorescence, higher = more signal.
A further assay has as its system Sam68 (KHDRBS1). As to the kind of experiment: compounds binding KHDRBS1 protein – biochemical, small-molecule microarray, 635 nm fluorescence, primary screen (AID 1125).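 Also: score merges 667 nm channel intensity with signal to noise over triplicate slides.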 To be noted: higher = more signal.
For assay [7], the system named is Chordin-like protein 2 (CHRDL2). The experiment in a line: compounds binding chordin-like 2 – biochemical, small-molecule microarray, 635 nm fluorescence, primary screen (AID 1126).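 Also: printed compound slides probed with Chrdl2 protein at 4 µg/mL for 1 h at 4 C; score merges 667 nm emission intensity with signal to noise over three replicate slides.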 To be noted: fluorescence 635 nm, higher = more signal.
Assay [8] has as its target Concanavalin-A (Canavalia ensiformis) (UniProt P02866). The experiment in a line: compounds binding concanavalin A lectin – biochemical, small-molecule microarray, Alexa647 label, 635 nm, artefact control for SMM control protein annotation, primary screen (AID 1127).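 Also: z combines 667 nm emission intensity with signal-to-noise across three replicate slides.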 Conditions: ConA-A647 binding fluorescence, higher = more signal.

Concanavalin-A (Canavalia ensiformis), sequence (P02866 whole entry, looked up): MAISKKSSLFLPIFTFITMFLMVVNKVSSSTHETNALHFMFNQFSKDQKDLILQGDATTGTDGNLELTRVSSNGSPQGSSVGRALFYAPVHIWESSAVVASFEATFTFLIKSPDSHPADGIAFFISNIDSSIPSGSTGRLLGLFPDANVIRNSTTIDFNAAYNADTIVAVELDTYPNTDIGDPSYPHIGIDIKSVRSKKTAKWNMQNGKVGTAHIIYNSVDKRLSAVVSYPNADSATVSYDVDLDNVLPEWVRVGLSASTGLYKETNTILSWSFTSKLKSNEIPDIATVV
Albumin (Bos taurus), sequence (P02769 whole entry, looked up): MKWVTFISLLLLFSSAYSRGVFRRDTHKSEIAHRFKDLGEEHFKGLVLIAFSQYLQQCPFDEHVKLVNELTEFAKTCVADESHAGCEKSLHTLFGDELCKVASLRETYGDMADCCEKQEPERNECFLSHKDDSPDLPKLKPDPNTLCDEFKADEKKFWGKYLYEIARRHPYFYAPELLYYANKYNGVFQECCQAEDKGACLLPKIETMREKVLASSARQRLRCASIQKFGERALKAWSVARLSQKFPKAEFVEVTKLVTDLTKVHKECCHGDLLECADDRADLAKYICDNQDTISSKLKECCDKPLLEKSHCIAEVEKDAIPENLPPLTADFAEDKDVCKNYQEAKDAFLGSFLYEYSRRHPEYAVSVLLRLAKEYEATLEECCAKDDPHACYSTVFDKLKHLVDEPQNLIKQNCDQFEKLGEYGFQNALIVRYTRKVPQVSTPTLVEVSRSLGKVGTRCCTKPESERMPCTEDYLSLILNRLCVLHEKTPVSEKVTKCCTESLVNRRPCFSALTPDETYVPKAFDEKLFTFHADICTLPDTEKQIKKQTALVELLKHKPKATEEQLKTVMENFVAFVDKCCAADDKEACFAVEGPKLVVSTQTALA

For the molecule `COc1cc2c(cc1OC)CN(C(=O)[C@H]1[C@@H]3C(=O)O[C@@H](c4ccccc4)[C@@H](c4ccccc4)N3[C@@H](c3ccc(OCCO)cc3)[C@]13C(=O)Nc1ccc(C#CC4(O)CCCCCC4)cc13)CC2`, the composite z-score with Albumin (Bos taurus) is 0.822; in [2], -0.337; in assay [3], -0.126; in assay [4], 0.619; in [5], 1.52; in assay [6], 0.491. Also, the composite z-score amounted to 1.29 in the assay on Sam68 (KHDRBS1), 0.739 in [7] and 1.18 in [8]. Further, in assay [1], the composite Z-score was -0.195 (inactive).

Regarding `CCOC(=O)C1=CC[C@@H](c2ccc([N+](=O)[O-])cc2)N(S(=O)(=O)c2ccc(C)cc2)[C@H]1c1ccccc1`, the composite z-score with Albumin (Bos taurus) was 0.845; in [2] it was 0.233; in assay [3], -0.0297; in [4], 0.373; in assay [5], 2.21; in [6] it was 0.359. In addition, the composite z-score in the assay on Sam68 (KHDRBS1) is 1.28; in assay [7], 0.402; in assay [8], 0.842. Besides, in assay [1], the composite Z-score is 0.312 (inactive).

`O=C1O[C@H](c2ccccc2)[C@H](c2ccccc2)N2[C@H]1[C@@H](C(=O)O)[C@]1(C(=O)Nc3ccccc31)[C@H]2c1ccc(O)cc1`: the composite z-score with Albumin (Bos taurus) is -0.731; in assay [2], -0.135; in assay [3], -0.131; in [4], 0.673; in assay [5], 0.969; in assay [6], 1.01. The composite z-score in the assay on Sam68 (KHDRBS1) was -0.43; in assay [7], -0.632; in assay [8], 0.586. For the same molecule, in assay [1], the composite Z-score is -0.0012 (inactive).

For `CN(C)C(=O)[C@@]1(Cc2ccccc2N=[N+]=[N-])COC(c2ccc(OCCCO)cc2)=N1`, the composite z-score was 0.623 in the assay with Albumin (Bos taurus); 0.12 in assay [2]; -0.268 in assay [3]; 0.71 in assay [4]; 1.89 in [5]; 0.0648 in assay [6]. The composite z-score in the assay on Sam68 (KHDRBS1) turned out to be 0.905; in assay [7] it was 0.118; in [8], 1.12. For the same molecule, in [1], the composite Z-score is 1.69 (inactive).

For the molecule `CC(C)C(=C=CC[C@H](O)c1ccc(OCCO)cc1)C[C@H](O)c1cc(Cl)cc(Cl)c1O`, the composite z-score is 0.584 with Albumin (Bos taurus); 0.232 in assay [2]; -0.0533 in [3]; 0.542 in assay [4]; 0.644 in [5]; 0.147 in assay [6]. Besides, the composite z-score in the assay on Sam68 (KHDRBS1) was found to be 1.26; in assay [7], 0.243; in [8], 1.07. Also, the composite Z-score in [1] is 0.32 (inactive).

`C[n+]1ccc(CCCO)cc1`: the composite z-score with Albumin (Bos taurus) is -0.911; in assay [2] it was 0.182; in assay [3], -0.0211; in assay [4], 0.321; in [5], 2.53; in assay [6], 1.6. In addition, the composite z-score in the assay on Sam68 (KHDRBS1) was 0.0844; in assay [7], 0.127; in assay [8] it was -0.0858. Also, the composite Z-score in [1] was 0.165 (inactive).

On to `O=C1O[C@@H](c2ccccc2)[C@@H](c2ccccc2)N2[C@@H](c3ccccc3OCCO)[C@]3(C(=O)Nc4ccc(C#CCCO)cc43)[C@@H](C(=O)Nc3nc4ccccc4s3)[C@H]12`, for which the composite z-score was 0.792 with Albumin (Bos taurus); 0.302 in assay [2]; 0.0203 in assay [3]; 0.428 in assay [4]; 1.28 in [5]; 1.33 in assay [6]. Moreover, the composite z-score came to 1.31 in the assay with Sam68 (KHDRBS1), 0.529 in [7] and 1.14 in [8]. In addition, the composite Z-score in [1] is 0.229 (inactive).

Consider `C=CCN1C(=O)[C@@]2(O[C@@H](CCn3cc([C@H](O)c4ccccc4)nn3)[C@H]([Si](C)(C)c3ccc(OC)cc3)[C@H]2C)c2ccccc21`, for which the composite z-score with Albumin (Bos taurus) is 0.205; in [2], 0.221; in assay [3], -0.151; in assay [4], 0.499; in assay [5], 0.422; in assay [6], 0.572. Further, the composite z-score was found to be 1.08 with Sam68 (KHDRBS1), 0.333 in [7] and 1.01 in assay [8]. In [1], the composite Z-score was 0.363 (inactive).

On to `COCCOC(=O)N1C(=O)[C@@]2(c3cc(C#CC4=CCCCC4)ccc31)[C@H](c1ccc(O)cc1)N1[C@H](c3ccccc3)[C@H](c3ccccc3)OC(=O)[C@H]1[C@@H]2C(=O)Nc1nc2ccccc2s1`, for which the composite z-score with Albumin (Bos taurus) is 0.802; in assay [2] it was 0.302; in [3], -0.121; in [4], 0.556; in [5], 2.78; in [6], 0.657. In addition, the composite z-score was found to be 1.32 with Sam68 (KHDRBS1), 0.206 in assay [7] and 1.12 in [8]. Further, the composite Z-score in assay [1] is -0.202 (inactive).

Turning to `COc1ccc([Si](C)(C)[C@@H]2[C@@H](CCO)O[C@]3(C(=O)N(Cc4cccc(N5C(=O)c6ccccc6Oc6ccccc65)c4)c4ccccc43)[C@H]2C)cc1`, the composite z-score with Albumin (Bos taurus) was 0.326; in assay [2], -0.157; in assay [3], -0.0712; in assay [4] it was 0.411; in assay [5], 1.07; in [6], 0.594. The composite z-score in the assay with Sam68 (KHDRBS1) is 0.554; in [7], -0.245; in assay [8], 0.276. Further, in [1], the composite Z-score is -0.0368 (inactive).

In the case of `CCOc1cc(C(O)C2C=CC3C(=O)N(C4CCCCC4)C(=O)C3N2Nc2ccc(OC)cc2)ccc1O` (stereo not given), the composite z-score is 0.786 with Albumin (Bos taurus); 0.208 in assay [2]; 0.0791 in assay [3]; 0.441 in assay [4]; 2.61 in assay [5]; 0.717 in assay [6]. The composite z-score in the assay with Sam68 (KHDRBS1) was 1.28; in assay [7], -0.0164; in [8], 1.12. Further, the composite Z-score in [1] was 0.764 (inactive).

Regarding `O=C1O[C@@H](c2ccccc2)[C@@H](c2ccccc2)N2[C@@H](c3ccc(O)cc3)[C@]3(C(=O)Nc4ccccc43)[C@@H](C(=O)Nc3nc4ccccc4s3)[C@H]12`, the composite z-score was 0.625 with Albumin (Bos taurus); 0.0695 in assay [2]; -0.144 in assay [3]; 0.613 in assay [4]; 1.39 in [5]; 0.399 in [6]. For the same molecule, the composite z-score in the assay with Sam68 (KHDRBS1) amounted to 1.31; in [7], 0.0129; in [8] it was 1.17. In addition, in [1], the composite Z-score was -0.8 (inactive).

Consider `C=C[C@H](COC(C)=O)NS(=O)(=O)c1ccc(Br)cc1`, for which the composite z-score with Albumin (Bos taurus) is 0.0793; in assay [2], -0.217; in assay [3], -0.106; in assay [4] it was -0.111; in assay [5], -0.0413; in [6] it was -0.0354. The values for the composite z-score (in the assay with Sam68 (KHDRBS1); in [7]; in [8]) were -0.603, 1.14 and 0.43, respectively. Also, the composite Z-score in assay [1] was 0.131 (inactive).

Regarding `COc1cc(OC)c(C(O)C2C=CC3C(=O)N(c4ccccc4)C(=O)C3N2Nc2ccc(C#N)cc2)cc1Br` (stereo not given), the composite z-score in the assay with Albumin (Bos taurus) came to 1.01; in [2], 0.334; in assay [3], 0.401; in [4], 0.849; in assay [5], 2.49; in assay [6], 1.41. Further, the composite z-score in the assay on Sam68 (KHDRBS1) was 1.15; in [7], 0.355; in assay [8] it was 1.04. Moreover, in assay [1], the composite Z-score was 1.5 (inactive).

In the case of `CCCCN1CC=CC23O[C@@H]4C=CCOC(=O)[C@@H]4[C@H]2C(=O)N(C(C)CO)[C@@H]3C1=O` (stereo not given in full), the composite z-score with Albumin (Bos taurus) is -1.04; in assay [2], -0.154; in assay [3], -0.118; in assay [4], 0.904; in assay [5], -0.819; in [6] it was -0.0435. In addition, the composite z-score in the assay with Sam68 (KHDRBS1) is -1.6; in assay [7], -1.98; in [8] it was -1.33. In addition, in [1], the composite Z-score was -0.527 (inactive).

For `CN1C(=O)[C@@]2(CCS(=O)(=O)c3ccccc3)N=C(c3ccc(OCCCO)cc3)O[C@H]2c2ccccc21`, the composite z-score with Albumin (Bos taurus) is 0.159; in assay [2], 0.058; in [3], -0.146; in assay [4], 0.688; in assay [5] it was 2.74; in [6], 0.428. The composite z-score in the assay with Sam68 (KHDRBS1) was 1.28; in assay [7], 0.0089; in [8], 1.1. In addition, the composite Z-score in assay [1] is 0.334 (inactive).
